Among the test systems are T-47D breast; BT-549 breast; MDA-MB-435 melanoma; SW-620 colon; MCF7 breast; HCT-116 colon; HCC-2998 colon; KM12 colon.
Holding throughout (assay): NCI-60 one-dose screen, 48 h (100 = growth as untreated, 0 = no growth, -100 = all killed)
What all share (conditions): 10 µM unless noted

Compounds without any hit were thinned out: in the full panel of roughly 83,000, 20% have a hit.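 Interpretation: 100, growth as untreated; towards 0, rising growth inhibition; 0, no net growth; 0 to -100, cell death. Compounds scoring below 10 were considered active.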 A number with no mark means an inactive call. Calls of active or inactive are those of the source.

As for `O=C(O)c1cc2ccccc2cc1Nc1ccccc1`, the growth is 89.3% with T-47D breast; 113% in the test with BT-549 breast; 103% in the test with MDA-MB-435 melanoma; 105% in the test with SW-620 colon; 76.2% in the test on MCF7 breast; 89.7% in the test on HCT-116 colon. Also, the growth is 99.1% in the test on HCC-2998 colon and 109% with KM12 colon.

On to `O=C(Nc1ccc(-n2cc(-c3ccncc3)c(-c3ccc(O)c(Cl)c3)n2)cc1)Nc1cccc(Cl)c1Cl`, for which the growth is 42.1% in the test on T-47D breast; 59% with BT-549 breast; 51.3% with MDA-MB-435 melanoma; 73.7% with SW-620 colon; 42.2% in the test with MCF7 breast; 36.8% in the test with HCT-116 colon. Further, the growth in the test with HCC-2998 colon was 70%; in the test with KM12 colon, 39.1%.

For the molecule `CCCCN(CCCC)c1ccc(C(=N)c2ccc(N(C)C)cc2)cc1`, the growth in the test on T-47D breast is -23.3% (active); in the test with BT-549 breast, -72.4% (active); in the test with MDA-MB-435 melanoma, -74.1% (active); in the test with SW-620 colon, -85.2% (active); in the test on MCF7 breast, -52.9% (active); in the test with HCT-116 colon it was -100% (active). Besides, the growth was -47.5% (active) in the test with HCC-2998 colon and -50.5% (active) in the test with KM12 colon.

For `COc1ccc(C(=O)NC(=O)Nc2ccc3c(c2)NC(=O)/C3=C\c2[nH]c(C)c(CCC(=O)O)c2C)c(F)c1`, the growth is 21.5% in the test on T-47D breast; 11.2% in the test with BT-549 breast; 53.8% in the test with MDA-MB-435 melanoma; 38.5% in the test with SW-620 colon; 45.3% with MCF7 breast; 28.3% in the test with HCT-116 colon. The results for the growth in the test on HCC-2998 colon and in the test on KM12 colon were 46.8% and 15.5%, respectively.

Turning to `O=[N+]([O-])c1cccc(C2c3ccccc3Oc3ccccc32)c1`, the growth with T-47D breast is 86.4%; in the test on BT-549 breast it was 116%; with MDA-MB-435 melanoma it was 98.1%; in the test on SW-620 colon it was 86.9%; with MCF7 breast it was 98.7%; in the test with HCT-116 colon it was 68.3%. The growth with HCC-2998 colon is 91.1%; in the test on KM12 colon, 86.7%.

Take `COc1ccc(-n2c(-c3ccc(NC(=O)CCCl)cc3)nnc2-c2cc(OC)c(OC)c(OC)c2)cc1`: the growth is 25.3% in the test on T-47D breast; 66.6% in the test with BT-549 breast; 54.9% in the test on MDA-MB-435 melanoma; 54.5% in the test on SW-620 colon; 23.2% with MCF7 breast; 35.7% in the test with HCT-116 colon. The growth in the test with HCC-2998 colon was 43.2%; in the test with KM12 colon, 15.4%.

`CCOc1ccc(NC(=O)Nc2cc(C(C)C)ccc2C)cc1`: the growth in the test with T-47D breast is 77.3%; in the test with BT-549 breast, 114%; with MDA-MB-435 melanoma, 85%; in the test with SW-620 colon, 91.1%; with MCF7 breast, 111%; with HCT-116 colon, 36.3%. Moreover, the growth in the test on HCC-2998 colon is 59.8%; with KM12 colon, 75.4%.

Regarding `COC(=O)Nc1nc2ccc(Sc3ccccc3)cc2[nH]1`, the growth was 60.8% in the test on T-47D breast; 49.5% with BT-549 breast; -45.2% (active) in the test with MDA-MB-435 melanoma; 18.6% in the test on SW-620 colon; 21.4% with MCF7 breast; 15% in the test on HCT-116 colon. Further, the growth with HCC-2998 colon is 0.2% (active); in the test on KM12 colon, 3.07% (active).

In the case of `COc1ccc(-c2ccc(NC(=O)Nc3cccc(C(F)(F)F)c3)c(C)n2)cc1`, the growth with T-47D breast is 26.5%; with BT-549 breast, 66.4%; with MDA-MB-435 melanoma, 69.6%; in the test with SW-620 colon, 81%; in the test with MCF7 breast, 41.5%; in the test with HCT-116 colon, 26.9%. For the same molecule, the results for the growth with HCC-2998 colon and in the test with KM12 colon were 81.1% and 45.6%, respectively.

For the molecule `O=C(Cn1c2ccccc2c2ccncc21)N/N=C/c1c[nH]c2ccccc12`, the growth with T-47D breast was 90.2%; in the test on BT-549 breast, 94.4%; in the test with MDA-MB-435 melanoma, 33.8%; in the test with SW-620 colon it was 34.3%; with MCF7 breast, 37.8%; in the test with HCT-116 colon, 4.33% (active). The growth in the test with HCC-2998 colon is 87.5%; in the test with KM12 colon it was 60.5%.

As for `CCCC(=O)Oc1ccc(/C(=C(\C)c2ccc(OC)cc2)c2ccc(OCCN3CCCCC3)cc2)cc1`, the growth was 32.7% in the test with T-47D breast; 82.2% in the test on BT-549 breast; 84.2% in the test on MDA-MB-435 melanoma; 87.5% in the test with SW-620 colon; 28.3% with MCF7 breast; 55.7% in the test with HCT-116 colon. The growth with HCC-2998 colon is 91%; with KM12 colon it was 75.6%.

Regarding `CCCCOc1nc2ccc(Cl)cc2cc1/C=C/C(=O)/C=C/c1ccc(OC)cc1`, the growth is 86.8% with T-47D breast; 93.6% in the test on BT-549 breast; 9.64% (active) in the test with MDA-MB-435 melanoma; 107% in the test with SW-620 colon; 30.7% in the test with MCF7 breast; -25.4% (active) in the test on HCT-116 colon. In addition, the growth in the test with HCC-2998 colon was 92.7%; in the test with KM12 colon, 84%.

With `NC(CCCC(N)C(=O)c1ccccc1)C(=O)O` (stereo not drawn), the growth is 89.9% in the test on T-47D breast; 104% in the test with BT-549 breast; 105% in the test with MDA-MB-435 melanoma; 110% in the test with SW-620 colon; 91.2% in the test on MCF7 breast; 99.2% in the test on HCT-116 colon. Moreover, the growth in the test with HCC-2998 colon is 103%; in the test with KM12 colon, 101%.

Regarding `O=c1nc(N2CCOCC2)oc2c(-c3cccc4ccccc34)cccc12`, the growth with T-47D breast was 79.7%; in the test on BT-549 breast it was 85.3%; in the test on MDA-MB-435 melanoma, 101%; in the test with SW-620 colon it was 97.9%; with MCF7 breast it was 89.8%; in the test on HCT-116 colon, 96.7%. The values for the growth in the test with HCC-2998 colon and in the test with KM12 colon were 109% and 87.3%, respectively.

Consider `C=C1C(=O)O[C@H]2[C@H]1CC/C(COC(=O)c1ccc3ccccc3c1)=C\CC[C@@]1(C)O[C@@H]21`, for which the growth was -55.2% (active) in the test on T-47D breast; -55.2% (active) with BT-549 breast; -73.8% (active) in the test with MDA-MB-435 melanoma; -37.9% (active) with SW-620 colon; -36.1% (active) in the test on MCF7 breast; -90.6% (active) in the test with HCT-116 colon. For the same molecule, the growth was 42% in the test with HCC-2998 colon and 32.8% in the test on KM12 colon.

With `COc1cc(-c2nc3ccccc3s2)ccc1OCc1nc2n(n1)S(=O)(=O)c1ccccc1N2c1ccccc1`, the growth with T-47D breast is 101%; with BT-549 breast, 104%; in the test on MDA-MB-435 melanoma, 107%; in the test on SW-620 colon, 102%; with MCF7 breast, 105%; in the test on HCT-116 colon, 99.5%. Also, the growth in the test with HCC-2998 colon was 129%; in the test on KM12 colon, 101%.

(Values after PubChem BioAssay (NCI).)
